# Measured values as given in the supplement of paper PMC6555819.
# Assays:
# Assay in all cases: PBM binding z-score (relative to random genomic background probes); higher = stronger binding; sequences stand for … in GC…GCGATTGACAGCGTAGAATGAAGG
# [1] = tested on: FXR:RXRa (NR concentration 270 nM, RXRa partner concentration 90 nM)
# Summary of the method: (§1)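 Antibodies against each partner of ligand-free nuclear receptor dimers (one per run) detected binding on custom Agilent 4×180K protein-binding microarrays after 1 h incubation. The double-stranded probes had 34-nt variable regions carrying direct-repeat seeds, single-nucleotide variants, half-site ablations and random human genomic background sequences. Binding z-scores, from regression-normalized fluorescence, use the random background probes as reference.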
# [2] = tested on: LXRa:RXRa (NR concentration 270 nM, RXRa partner concentration 90 nM)
# Summary of the method: as §1
# [3] = tested on: LXRa homodimer (NR concentration 270 nM)
# Summary of the method: as §1
# [4] = tested on: LXRb:RXRa (NR concentration 270 nM, RXRa partner concentration 90 nM)
# Summary of the method: as §1
# [5] = tested on: LXRb homodimer (NR concentration 270 nM)
# Summary of the method: as §1
# [6] = tested on: PPARa:RXRa (NR concentration 270 nM, RXRa partner concentration 90 nM)
# Summary of the method: as §1
# [7] = tested on: PPARg:RXRa (NR concentration 180 nM, RXRa partner concentration 90 nM)
# Summary of the method: as §1
# [8] = tested on: PPARg:RXRa 270nM:90nM, anti-RXR (NR concentration 270 nM, RXRa partner concentration 90 nM)
# Summary of the method: as §1
# [9] = tested on: PPARg:RXRa 30nM:10nM, anti-RXR (NR concentration 30 nM, RXRa partner concentration 10 nM)
# Summary of the method: as §1
# [10] = tested on: PPARg:RXRa 90nM:30nM, anti-RXR (NR concentration 90 nM, RXRa partner concentration 30 nM)
# Summary of the method: as §1
# [11] = tested on: PPARg:RXRa DBDmut IVT, anti-RXR (DBD mutation: RXRa K156A/R161A, NR concentration 270 nM, RXRa partner concentration 90 nM)
# Summary of the method: as §1
# [12] = tested on: PPARg:RXRa IVT, anti-PPARg (NR concentration 270 nM, RXRa partner concentration 90 nM)
# Summary of the method: as §1
# [13] = tested on: PPARg DBDmut:RXRa IVT, anti-PPARg (DBD mutation: PPARg1 K132A/R137A, NR concentration 270 nM, RXRa partner concentration 90 nM)
# Summary of the method: as §1
# [14] = tested on: PPARg DBDmut IVT, anti-PPARg (DBD mutation: PPARg1 K132A/R137A, NR concentration 270 nM)
# Summary of the method: as §1
# [15] = tested on: PPARg homodimer (NR concentration 180 nM)
# Summary of the method: as §1
# [16] = tested on: PXR:RXRa (NR concentration 270 nM, RXRa partner concentration 90 nM)
# Summary of the method: as §1
# [17] = tested on: PXR homodimer (NR concentration 270 nM)
# Summary of the method: as §1
# [18] = tested on: RARa:RXR (NR concentration 270 nM, RXRa partner concentration 90 nM)
# Summary of the method: as §1
# [19] = tested on: RARa homodimer (NR concentration 270 nM)
# Summary of the method: as §1
# [20] = tested on: RARb:RXRa (NR concentration 270 nM, RXRa partner concentration 90 nM)
# Summary of the method: as §1
Sequence,PBM binding z-score [1],PBM binding z-score [2],PBM binding z-score [3],PBM binding z-score [4],PBM binding z-score [5],PBM binding z-score [6],PBM binding z-score [7],PBM binding z-score [8],PBM binding z-score [9],PBM binding z-score [10],PBM binding z-score [11],PBM binding z-score [12],PBM binding z-score [13],PBM binding z-score [14],PBM binding z-score [15],PBM binding z-score [16],PBM binding z-score [17],PBM binding z-score [18],PBM binding z-score [19],PBM binding z-score [20]
TAGCCTACGTCATTCAGGGGCCAGTATAGAAAGC,-0.632,-0.447,-0.497,0.157,-0.0304,-0.0175,0.374,-0.279,-0.505,-0.468,-0.459,-0.0447,0.682,0.371,0.00959,-0.22,-0.62,-0.258,-0.456,0.27
GCACGGAGGACAAGGTCAGAGCTTTGTCCGTAGA,1.87,1.26,-0.362,1.23,-0.916,2.15,0.53,1.2,-0.394,0.459,-0.0936,0.429,-1.21,-1.21,0.85,1.72,-0.197,2.03,-0.486,3.27
TCTCGGAGGACACGAAAGGTCAGAGCACGACATC,2.91,3.73,3.12,3.29,0.0344,3.63,1.64,2.76,2.25,2.42,1.29,1.57,0.69,-0.292,4.15,4.24,0.7,4.89,2.34,4.09
TCTTGTCGATCAAAGGTTAAGAAAGCCGAAGCCT,1.41,1.95,0.175,1.9,0.245,3.76,5.79,6.32,5.47,6.64,1.37,2.3,-0.0137,0.486,0.668,1.62,-0.394,2.19,-0.0364,1.91
CAAACTAGGTCAAGGTCAAAGTCGGTTTGTGCCA,6.65,5.95,4.23,4.67,1.63,6.12,9.81,8.12,7.05,8.27,8.86,8.63,3.11,0.796,3.64,5.25,2.25,5.33,2.13,5.19
TAGCCTAGGTCATTTAGGGGCCAGTATAGAAAGC,4.42,4.04,0.996,3.09,1.69,3.41,1.46,2.15,0.169,1.49,1.79,2.38,0.515,-0.286,1.87,2.34,-0.166,3.45,-0.429,3.6
CGAACTAGGTCAGTACAGGACAGTGAAGGATGAT,1.58,1.83,-0.0342,0.493,-0.478,3,4.93,4.25,1.71,3.39,7.48,7.01,0.814,0.573,1.07,0.911,-0.456,0.671,0.153,3.04
GCGAGTTGGTCAGTAAAAGGTCACACACCGGTCG,3.43,4.42,4.78,4.07,0.343,4.36,3,4.71,2.22,4.23,0.617,2.26,0.948,-0.184,4.06,5.14,1.31,5.93,2.5,4.33
CCTCGTAGGACAACAGGAGGTCAGAGCTGCCAGA,0.951,2.16,1.91,1.57,-0.267,1.99,0.534,0.644,-0.534,0.258,0.397,0.633,-0.938,-1.38,1.75,2.08,0.26,2.37,0.699,2.56
GCTGCTGGGTCAACTGATGGTCAGCTAAAGCTCG,3.55,2.07,-0.346,1.83,-0.326,3.89,2.34,2.93,0.519,1.99,3.67,3.45,0.524,-0.337,1.55,1.94,-0.46,2.61,-0.59,3.98
ATCTCTAGGTAACCAGGTTCAGTGAATGCCGAAC,0.339,0.277,0.415,0.528,0.703,1.37,0.883,0.861,0.15,0.492,3.75,3.09,0.459,0.795,1.07,0.948,0.388,0.808,0.438,0.668
TCTCTGAGGACACGAAGGTCAGAGCTTTCCAGAG,2.1,1.06,0.117,0.798,-0.338,2,0.595,2.08,2.59,2.22,1.47,1.68,0.539,-0.166,0.898,2.18,1.25,2.04,-0.145,3.29
CGTCCAAGGTCAATGCTAGGGCAGTGAAAGCATT,6.49,4.8,0.528,3.57,0.446,5.03,3.68,4.65,1.05,3.08,2.64,3.52,0.232,-0.81,2.06,3.68,0.492,4.3,-0.245,5.2
AGTCAAAGTTCACTAGGTAACGTGAGATTCAGCT,4.64,4.79,2.64,2.71,0.742,4.57,7.14,6.33,3.41,5.47,2.52,4.98,1.48,1.01,2.06,3.61,1.97,2.87,0.41,4.72
TGTAGTTGGTCACGGAGGTCACACACGACGGGTA,3.41,3.44,2.52,3.09,0.847,3.87,3.72,3.52,1.51,2.93,0.726,3.95,0.96,0.805,2.4,4.14,0.948,4.35,0.915,3.87
CCGACTGGGGCAAAGGTTATCATACTCAGTACGA,1.81,1.66,0.176,1.87,-1.04,5.54,10.5,9.03,8.6,9.34,4.35,5.85,-0.186,0.138,2.13,2.11,-0.0954,3.14,-0.00422,2.08
CCAGACAGGTGAGACGGTAACTCAGCCTCGATTA,-0.078,-0.00881,0.268,-0.263,-0.377,0.144,0.367,0.232,-0.249,-0.285,1.25,0.131,0.0493,-0.407,1,-0.403,0.193,-0.309,0.615,0.413
GCTAGTTGGTCAGTAAAACGTCACACACCGGTCG,-0.277,-0.464,-0.383,-0.473,-0.195,-0.343,0.524,-0.186,-0.445,-0.286,0.256,0.168,0.0879,-0.472,-0.368,-0.432,-0.66,-0.372,-0.12,0.305
TCATATAGGTAAAGGTGACAGTCGAACGATATGA,0.847,1.04,0.0349,0.847,-0.211,2.88,3.72,4.32,4.16,4.4,4.04,4.07,1.74,1.19,0.889,0.897,0.245,1.44,0.76,1.9
TCATATAGGTAAATGTTAGGTGAAAGTCCGATCT,1.64,1.44,0.543,1.22,0.304,1.64,1.04,2.53,4.07,3.22,4.12,2.63,1.47,1.82,1.66,0.918,0.8,1.63,1.9,0.728
TCTGCTAGGTCAGTTGTTCAGCTAACGAGCTGCC,0.697,0.0799,-0.424,0.213,0.398,1,-0.335,1.24,1.28,1.21,2.38,2.46,-0.0117,0.257,-0.0463,0.0123,-1.04,0.419,-1.19,3.15
GCTGCTAGGTCAGGTTGGTCAGCAAACGGGTACG,1.13,0.793,-0.389,0.519,-0.114,1.52,0.5,0.829,-0.344,0.0879,2.74,2.2,-0.864,-0.495,0.7,0.33,-0.684,0.7,-0.687,3.25
CGAACTAGGTCAAGGACAGTGGATCTCCGCACGC,3.06,1.85,-0.0741,1.23,-0.565,4.31,6.9,6.1,3.35,5.72,8.19,7.79,1.43,0.272,0.876,0.906,-0.161,1.62,0.0729,3.84
ATCTCTAGGTAAGACTCACTTCAGTGAAGAACGC,0.0875,0.0793,-0.134,0.11,0.863,0.00782,0.276,0.0551,0.479,0.192,1.59,1.19,0.772,1.01,0.77,-0.228,0.171,-0.265,0.334,-0.0456
ATAATGAGGTTATACGTAGATCAGGGAAGAAAGT,2.27,2.55,0.45,1.89,0.893,3.42,2.56,2.38,0.895,1.89,4.24,2.58,2.03,2.05,0.998,1.7,0.97,2.12,1.63,1.75
CGTCCAAGGTCAGAGGAGGTCAGTGAAGACAGAT,6.02,5.57,2.4,4.09,-0.0595,4.82,3.53,3.88,0.854,2.48,1.93,3.41,0.0529,-0.477,3.97,6.58,2.7,5.37,1.91,5.22
CCTATTGGTTGACCATAAGGGCAACCGAAGCTCG,0.484,-0.0111,-0.255,0.153,-0.527,0.421,0.215,0.235,-0.263,-0.214,-1.11,0.135,-0.489,-1.22,0.0166,0.326,-0.293,0.774,-0.166,1.26
AGAATCAGGTTACCAAAGATCAGGGAAACGCTTG,0.0425,4.27,-0.14,1.12,0.162,1.69,1.24,1.19,0.411,0.466,3.77,3.08,0.88,1.06,0.0981,0.0669,-0.0157,0.359,-0.131,1.08
